# NPC1 prom act – qHTS Assay for NPC1 Promoter Activators. Huh7 NPC1 promoter luciferase reporter, 24 h. Potency, µM (top dose mostly 9.22 µM), without a hit: at the top dose activation, most hits filed as activators. hit rate 2.4% among 320,000; note: % of control where 0% means no effect; nearly all actives have a fitted effect of over 60% in size
#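 Luciferase expression driven by the NPC1 promoter was measured in stably transfected Huh7 cells after a 24 h compound incubation, using a luciferase reagent and a luminescence read.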
# SMN2 splice up – qHTS Assay for Enhancers of SMN2 Splice Variant Expression | Potency, µM (top dose mostly 46.1 µM), for inactives: at the top dose activity change, positive = activation, most hits filed as activators | HEK293 SMN2-luciferase splicing reporter, luminescence, 30-36 h | hit rate 2.8% among 210,000; note: % of control where 0% means no effect; nearly all actives have a fitted effect of over 55% in size
#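 HEK293 cells carry an SMN2 […]–luciferase reporter in which exon 7 inclusion puts luciferase in frame. Cells were plated 10-12 h before compound addition, then incubated 30-36 h at 37C. ONE-Glo luminescence was read; sodium butyrate at 4.5 mM final served as control.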
# Rab9 promoter act – qHTS Assay for Rab9 Promoter Activators | Potency, µM (series often up to 9.22 µM), inactives show at the top dose activation, negative = inhibition, most hits filed as activators | AID 485297, 2010 | Huh7 Rab9 promoter-luciferase reporter, luminescence, 24 h | hit rate 2.8% among 320,000; note: % of control where 0% means no effect; nearly all actives have a fitted effect of over 60% in size
#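 Huh7 cells stably carrying a Rab9 promoter-luciferase reporter, 1500 cells per well in OP-MEM I with 10% FBS, treated with compound 24 hours at 37C. Luciferase activity read by luminescence after 10 minutes with Amplite reagent.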
# FLuc modulator – qHTS profiling assay for firefly luciferase inhibitor/activator using purifed enzyme and Km concentrations of substrates (counterscreen for miR-21 project); Luciferin 4-monooxygenase (Photinus pyralis), P08659; purified FLuc, Km substrates, luminescence inhibition; Potency, µM (series often up to 57.5 µM), for the others: at the top dose activity change, negative = inhibition, actives largely listed as inhibitors; hit rate 6.9% among 360,000; AID 588342, 2011;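 note: plate controls were vehicle for no effect and reference inhibitor for full effect; nearly all actives have a fitted effect of over 55% in size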
# Target sequence (P08659 whole entry, looked up): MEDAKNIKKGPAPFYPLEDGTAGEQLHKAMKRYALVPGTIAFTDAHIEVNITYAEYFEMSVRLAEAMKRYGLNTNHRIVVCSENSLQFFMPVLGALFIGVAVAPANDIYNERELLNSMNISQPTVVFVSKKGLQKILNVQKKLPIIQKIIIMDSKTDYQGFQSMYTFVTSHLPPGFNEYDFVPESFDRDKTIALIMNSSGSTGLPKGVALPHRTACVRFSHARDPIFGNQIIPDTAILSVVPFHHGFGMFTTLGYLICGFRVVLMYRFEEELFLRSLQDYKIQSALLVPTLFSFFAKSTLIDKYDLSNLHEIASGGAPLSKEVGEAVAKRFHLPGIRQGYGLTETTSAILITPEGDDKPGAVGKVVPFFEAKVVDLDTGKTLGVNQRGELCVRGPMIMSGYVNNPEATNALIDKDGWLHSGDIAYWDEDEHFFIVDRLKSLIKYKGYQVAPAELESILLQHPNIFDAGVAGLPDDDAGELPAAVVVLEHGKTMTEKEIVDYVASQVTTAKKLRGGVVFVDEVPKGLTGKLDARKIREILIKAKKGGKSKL
#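 Purified P. pyralis luciferase, 10 nM final, with Km-level 10 uM D-luciferin and 10 uM ATP in 50 mM Tris acetate pH 7.5, 10 mM Mg acetate, 0.01% Tween-20, 0.05% BSA; 6-point qHTS titration about 60 µM downward; luminescence read.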
# ELG1 genotox – qHTS screen for small molecules that induce genotoxicity in human embryonic kidney (HEK293T) cells expressing luciferase-tagged ELG1; HEK293T ELG1-luciferase reporter, luminescence, 16 h; Potency, µM (highest dose often 46 µM), inactives show at the top dose activity change, positive = activation, actives largely listed as activators; hit rate 1.3% among 330,000; AID 504466, 2011; note: % of control where 0% means no effect; nearly all actives have a fitted effect of over 60% in size
#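 Quantitative HTS format in 1536-well plates. HEK293T ELG1-luciferase reporter cells receive test compound and are incubated 16 hr at 37 °C, 5% CO2; ONE-Glo added, 30 min room temperature, then luminescence read.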
# KinaseGlo FLuc – Counterscreen for Luciferase (Kinase-Glo TM) Inhibition; hit rate 0.28% among 200,000; AID 1379, 2008; Kinase-Glo luciferase, ATP luminescence, 8 min; Potency, µM (highest dose often 38.3 µM), inactives show top-dose activity change, negative = inhibition, hits mostly inhibitors; note: % is set by controls: 0 for no effect and ±100 for the full control effect; nearly all actives have a fitted effect of over 60% in size
#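 Recombinant Kinase-Glo luciferase, 10 uM ATP (linear range), luciferin; imidazole pH 7.2 / KCl / MgCl2 / Tween / BSA buffer; 8 min RT; luminescence.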
# An asterisk follows results filed as active; ? = inconclusive; . = no result shown. This is a sample that favours compounds with a hit; in the whole collection about 7.4% have one here. Calls come from the whole dose curve; as a rule, active = well fitted curve in the direction sought with a large enough effect; inconclusive = small, poorly fitted or top-dose-only effect, or another doubt; inactive = no such curve, though single readings can be large; an effect the other way counts as inactive or inconclusive. Potency is the fitted concentration of half-maximal effect.
SMILES,NPC1 prom act,SMN2 splice up,Rab9 promoter act,FLuc modulator,ELG1 genotox,KinaseGlo FLuc
O=C(/C=C/c1ccc(O)cc1)c1ccccc1,3%,.,?,2.7µM*,?,.
COc1ccc(CC(=O)O/N=C(\N)c2ccncc2)cc1,1%,.,-4%,-17%,-2%,.
Clc1ccc(-n2ncc3c(NC4CCCC4)ncnc32)cc1,.,.,.,0.85µM*,.,.
CCCOc1cccc(-c2cc(C(=O)N/N=C/c3ccccn3)c3ccccc3n2)c1,-2%,.,-13%,3.8µM*,?,.
Cc1cccc(N=Nc2cnc(N)s2)c1,3.2µM*,.,3.2µM*,6µM*,?,.
COC(=O)c1ccc(Nc2ncnc3c2cnn3-c2cccc(C)c2)cc1,0%,.,3%,-6%,2%,.
O=C(CCN1C(=O)/C(=C/C=C/c2ccccc2)SC1=S)Nc1ccccn1,0%,.,5%,24µM*,17%,.
Cn1c(Cl)nc2ccccc21,-7%,?,-1%,2%,-3%,0%
COCCNC(=O)c1ccc2c(Cl)c3c(nc2c1)CCC3,?,.,3.5µM*,8.5µM*,?,.
O=C(Nc1ccccn1)c1cccc(S(=O)(=O)N2CCCCC2)c1,-1%,-2%,-3%,-5%,-1%,0%
Cc1nc(SCC(=O)Nc2nccs2)c(C#N)c(C)c1C,?,.,0.56µM*,1.1µM*,?,.
CC(=O)Nc1cccc(C(=O)OCC(=O)NNC(=O)c2ccc([N+](=O)[O-])cc2)c1,-4%,.,-5%,-14%,4%,.
Oc1ccccc1N=Cc1c(O)ccc2ccccc12,-3%,.,2%,13µM*,0%,.
CSc1nc(-c2ccc(N(C)C)cc2)c(C#N)c(=O)n1C,?,.,?,12µM*,?,.
O=C(CSc1nnc(-c2ccccc2Cl)o1)Nc1ccc2c(c1)OCCO2,29%,14µM*,?,?,?,-2%
Cc1ccc2c(c1)C(=NC1CCCCC1)c1cc3ccccc3nc1-2,11%,2.8µM*,?,15µM*,?,-1%
CCN(CC)c1ccc2cc(-c3nc4sc5c(c4c(=O)[nH]3)CCC(C(C)(C)C)C5)c(=O)oc2c1 (centres undefined),.,.,.,-9%,.,.
Cc1ccc(NC(=O)Nc2cccc([N+](=O)[O-])c2)cc1F,?,.,17%,11µM*,2%,.
O=C(Nc1ccc(Cc2nc3ccccc3s2)cc1)c1ccncc1,-5%,.,-14%,-13%,-18%,.
Cc1cccc(C(=O)Nc2nnc(SCC(=O)Nc3ccc4c(c3)oc3ccccc34)s2)c1,13%,28%,11%,?,13%,-2%
CC(C)(C)NC(=O)C(=O)N/N=C/c1ccc(Br)cc1,19%,-3%,7%,?,8%,-7%
Cc1ccc2c(c1)c(=O)c(S(=O)(=O)c1ccc(C)c(C)c1)cn2CC(=O)Nc1ccccc1,.,-2%,.,0%,.,.
Cc1c(C)c2ccc(OCC(=O)NCc3ccccn3)cc2oc1=O,-5%,.,3%,4%,8%,.
Cc1cccc(C)c1NC(=O)Cn1c(=O)n(CCC(=O)NCc2ccc3c(c2)OCO3)c(=O)c2sccc21,.,12%,.,-2%,.,.
Cc1ccn2cc(-c3cccc(S(=O)(=O)N4CCCCC4)c3)nc2c1,-6%,.,-1%,19µM*,-5%,.
Cc1cccc(C(=O)NCCNC(=O)c2ccco2)c1,-1%,.,3%,0%,4%,.
COc1ccc(CC(=O)O/N=C(\N)c2ccc(C)cc2)cc1,?,.,?,17µM*,15%,.
O=C(CCS(=O)(=O)c1ccccc1)Nc1nc2c(s1)COc1ccccc1-2,0%,-3%,1%,1%,-5%,-4%
